Consider 27 compounds from PubChem BioAssay (NCI).

Compounds without any hit were thinned out: in the full panel of roughly 83,000, 20% have a hit.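 The test compound was applied at a single concentration to cells in 96-well plates for 48 hours, and percent growth was recorded.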 A number with no mark means an inactive call. Calls of active or inactive are those of the source. The calls were made as follows: active = growth percent below 10; inactive = the rest.

This test concerns HCT-116 colon. Put plainly: NCI-60 one-dose screen, 48 h (100 = growth as untreated, 0 = no growth, -100 = all killed). The note with it: 10 µM unless noted.
Consider `C=CCC(CCCC)(C(=O)OCC)C(=O)OCC`, for which the growth was 104%.

On to `C#COc1cccc(Nc2ncnc3cc(NC(=O)[C@@H](C)Cl)ccc23)c1`, for which the growth was 9.6% [6.25 µM] (active).

For the compound `CC(C)CCN(CCC(C)C)CC(O)c1cc2c(c3ccccc13)CCCC2` (configuration not stated), the growth is 50.5%.

Regarding `O=C(CSc1nnc(-c2cc(-c3ccccc3)nc3ccccc23)n1-c1ccccc1)Nc1ccc(C(=O)/C=C/c2ccc(Cl)cc2)cc1`, the growth is 86.5%.

With `CCCCNC(=O)Oc1ccc(/C(=C(/C)Cc2ccc(OC)cc2)c2ccc(OCCN3CCCCCC3)cc2)cc1`, the growth was 54.9%.

On to `O=C1C(Nc2ccccn2)=C(I)C(=O)c2ncccc21`, for which the growth is -62.2% (active).

`Cn1cc(-c2csc(-c3c[nH]c4ccc(F)cc34)n2)c2ccnc(Cl)c21`: the growth was 61.2%.

Consider `CC(C)(C)c1cc(Cl)c(O)c(CNCCO)c1`, for which the growth was 99.1%.

Consider `Oc1c(CN2CCCC2)cc(CSCc2ccccc2)c2cccnc12`, for which the growth was 7.5% (active).

On to `O=C(CCSc1nnc2n(Cc3ccccc3)c(=O)c3c4c(sc3n12)CCCC4)N1CCN(c2ccccc2)CC1`, for which the growth is 100%.

`O=c1c2c3c(sc2n2c(-c4cc(-c5ccccc5)no4)nnc2n1Cc1ccccc1)CCCC3`: the growth is 81.6%.

For the compound `CCOC(=O)C1=C(C)/C(=C\c2[nH]c(C)c(C(=O)OCC)c2C)N=C1C`, the growth was 74.5%.

With `NS(=O)(=O)c1ccc(C(=O)NN2C(=O)c3c(Br)c(Br)c(Br)c(Br)c3C2=O)cc1`, the growth is 99.7%.

Take `CCN(CC)CCN1C(=O)c2c(c(C)c3c(oc4ccc(OC)cc43)c2C)C1=O`: the growth was 83.7%.

Take `COc1cc(Cl)c(C)cc1NC(=O)c1cc2ccccc2cc1O`: the growth was 4.6% (active).

`COc1cc(NC(=O)c2cncnc2Nc2ccc3c(ccn3Cc3ccccn3)c2)cc(OC)c1`: the growth was 18.2%.

As for `CCCCNc1nnc2n(Cc3ccccc3)c(=O)c3c4c(sc3n12)CCCC4`, the growth is 27.2%.

Take `C=CCOC(=O)C1=C(C)N(CC)C(=O)NC1c1c(Cl)n(C)c2ccccc12` (configuration not stated): the growth is 90%.

With `CNC1=CC(=O)c2c(C(=O)OC)c(C)[n+]([O-])c(C)c2C1=O`, the growth was 16%.

Regarding `O=C(/C=C/c1ccc(Oc2ccc(Br)cc2)cc1)c1ccc(Br)cc1`, the growth is 97.6%.

Take `CC(=O)/C(=C/c1ccc([N+](=O)[O-])cc1)C(=O)c1ccccc1`: the growth was 35.7%.

`COc1ccc2[nH]cc(-c3nc(-c4c[nH]c5c(Cl)nccc45)cs3)c2c1`: the growth is 36.4%.

In the case of `C=C1C(=O)O[C@H]2[C@H]1CC/C(COC(=O)/C=C\C(=O)NCc1ccc(Cn3c(=O)sn(CCCCC)c3=O)cc1)=C\CC[C@@]1(C)O[C@@H]21`, the growth is 40.3%.

Consider `O=P(O)(O)OCC1OC(n2cnc3c(NCc4ccco4)ncnc32)C(O)C1O` (configuration not stated), for which the growth was -31.1% (active).

On to `Cc1ccc(S(=O)(=O)c2nc(-c3ccccc3)oc2Sc2nc3ccccc3s2)cc1`, for which the growth was -1.16% (active).

`CCCn1cnc2c(c1=N)C(c1ccc(F)cc1)c1sc3c(F)cccc3c1O2` (configuration not stated): the growth was 36.3%.

As to `CN1C(=O)/C(=C2\SC(=Nc3ccccc3)N(Nc3ccccc3)C2=O)c2ccccc21`, the growth was 104%.
